Assay results reported in ChEMBL document CHEMBL3988442, “University of Dundee, Small-Polar-MMV Screening Library” (2021).
About 950 (1.4%) of roughly 69,000 compounds showed an effect of 50% or more. The sample holds strong results, similar compounds and a random draw of the others, so the mix is not that of the screen.

test system: Mycobacterium tuberculosis; test: Cornell M. t heat shock assay; format: functional, organism-based; parameters: dose or concentration left out as unconfirmed; further: in the data most compounds retested in dose-response had high values

| SMILES | Percent Effect [%] |
| --- | --- |
| Cl.Cn1nc(C2CCCN(Cc3cccs3)C2)c2nccnc21 (stereo unspecified) | 1.565 |
| CCN(Cc1ccc(C(C)=O)cc1)CC1CCOCC1 | 5.377 |
| O=C1NCC2(CCCN(C(=O)Cn3nc4ccccc4n3)CC2)O1 (stereo unspecified) | 102.6 |
| Cc1nc(CO[C@@H]2CN(Cc3ccccn3)[C@@H]3COC[C@@H]32)cs1 | -33.39 |
| COCCN1CCOCC12CCN(C(=O)c1cccnc1)CC2.O=C(O)C(F)(F)F | -43.19 |
| CS(=O)(=O)N[C@@H]1CN(C(=O)c2cc3ccccc3s2)C[C@H]1O | 101.8 |
| C[C@H]1C(=O)NC[C@H]2CN(CCc3ccccc3)C[C@H]21.O=C(O)C(F)(F)F | -3.474 |
| CC[C@H]1CN2CC[C@H]1C[C@@H]2CNC(=O)Nc1ccccc1 | -5.923 |
| c1cncc(-c2ccc3c(c2)CCC32CCNCC2)c1 | 88.51 |
| COCC(=O)NCc1cc(=O)n2c(n1)CN(C)CCC2.O=C(O)C(F)(F)F | 2.895 |
| O=C(O)C(F)(F)F.O=C(c1ccco1)N1C[C@@H]2OCCN(c3ncccn3)[C@@H]2C1 | -4.269 |
| CCOCC(=O)NCCCn1ccnc1-c1ccccc1 | 0.7963 |
| O=S(=O)(NCCNc1cc(-n2cccn2)ncn1)c1cccs1 | -0.2009 |
| CCN(Cc1cccc(Cl)c1)Cc1ncc(C(C)(C)C)o1 | -28.51 |
| Cc1noc(CS(=O)(=O)CC(=O)NC(C)c2ccccc2)n1 (stereo unspecified) | 70.08 |
| COc1cc(-c2cc(NC3CCCC3)nc3[nH]ccc23)nc(N)n1 | 101.075 |
| CN(C)CCN1C(=O)CCCC12CCCN(Cc1cccs1)C2.O=C(O)C(F)(F)F.O=C(O)C(F)(F)F (stereo unspecified) | -7.663 |
| CN(C)C(=O)CN1C(=O)CCC12CCN(Cc1ccsc1)CC2.O=C(O)C(F)(F)F | -0.1041 |
| COc1ccc(CN(C(=O)C2CCCO2)c2ccncc2)cc1 (stereo unspecified) | -11.42 |
| CN(C)CC(=O)N1CCC2(CC1)CN(Cc1cccnc1)C(=O)CO2 | -16.01 |
| Cc1cccc(CC(=O)N2CCN(c3nccn3C)CC2)c1.Cl | -13.18 |
| O=C1CCCN1CCN1CCCC(c2ccn[nH]2)C1 (stereo unspecified) | 4.433 |
| Cc1ccc(CN2CCC3(CC2)COCCN3S(C)(=O)=O)o1.O=C(O)C(F)(F)F | 38.18 |

| SMILES | Percent Effect [%] |
| --- | --- |
| COCCCN(CCOC)Cc1nc2c(cnn2C)c(=O)[nH]1 | 18.48 |
| CCn1ccnc1CNc1nccc(-c2c(C)nn(C)c2C)n1 | 4.641 |
| O=C(O)C(F)(F)F.c1ccc2c(c1)N(CC1CCOC1)CC21CCN(c2cnccn2)CC1 (stereo unspecified) | 16.03 |
| COCCN(C)c1ccc(NCc2cscn2)nc1 | 13.97 |
| CCN1CCCc2cc(-c3cncn3C(C)CN3CCOCC3)ccc21.Cl (stereo unspecified) | -27.45 |
| O=C(NCc1ccccn1)[C@@H]1CCO[C@@H]2CCN(Cc3ccoc3)C[C@H]21.O=C(O)C(F)(F)F.O=C(O)C(F)(F)F | 8.703 |
| Cc1nnc(NC(=O)CN2CCCC(c3ccn[nH]3)C2)s1 (stereo unspecified) | 101.7 |
| CC(C)n1cc(C(=O)NC2CCS(=O)(=O)C2)c2ccccc2c1=O (stereo unspecified) | -0.4948 |
| CC(NCCCN1CCCC1=O)c1ccc(F)cc1N(C)C (stereo unspecified) | 87.91 |
| CC(=O)N1[C@H](CN(C)C)C[C@@H]2CN(C(=O)c3cncc(C)c3)CC[C@@H]21.O=C(O)C(F)(F)F.O=C(O)C(F)(F)F | -6.193 |
| COCCNC(=O)[C@@H]1C[C@@H]2CCN(c3ncccn3)C[C@H]2O1.O=C(O)C(F)(F)F | -37.39 |
| Cc1noc(C)c1CN1CCn2cc(CNc3ccccn3)nc2C1.O=C(O)C(F)(F)F.O=C(O)C(F)(F)F | 4.3 |
| O=C(Nc1cccnc1-n1cc(Cl)cn1)C1CCCC1 | 16.14 |
| Cc1ccc(CN(C(=O)NCCNC(=O)c2cccnc2)C(C)C)o1 | -12.97 |
| COc1ccc(CNC(=O)N2CCN(CC(O)C3CC3)CC2)cc1.Cl (stereo unspecified) | 14.41 |
| CCCn1cc(-c2ccnc(NC3CCc4ccccc43)n2)c(C)n1 (stereo unspecified) | 18.89 |
| CCCNCc1ncc(C)c(OC)c1C | -10.29 |
| O=C(O)C(F)(F)F.O=C(c1ccco1)N1CCO[C@@H]2CN(CC3CC3)CC[C@@H]2C1 | -6.108 |
| O=C(Nc1c(N2CCCC2)cccc1N1CCCC1)c1cnsn1 | 3.548 |
| Cc1cncc(C(=O)N2C[C@H]3CCC[C@@]3(COc3ccccn3)C2)c1.O=C(O)C(F)(F)F.O=C(O)C(F)(F)F | -23.58 |
| O=C(O)Cn1ccc(=O)c2cc(F)ccc21 | 12.91 |
| CCOc1cccc2c1OCC(=O)N(c1ccc3c(c1)OCO3)C2 | -8.154 |
| Cc1nc(-c2ccccc2)cc2nn(CC(N)=O)c(=O)n12 | 80.99 |

| SMILES | Percent Effect [%] |
| --- | --- |
| CC(C)OCCCN(Cc1cnn(C)c1)Cc1ccccn1.O=C(O)CC(O)(CC(=O)O)C(=O)O | -10.12 |
| O=C(Nc1nccs1)C1CCCN1Cc1ccccn1 (stereo unspecified) | 103.1 |
| Cc1ccccc1C(=O)N1CCC2(CCCN2CCN(C)C)CC1.O=C(O)C(F)(F)F.O=C(O)C(F)(F)F | 12.9 |
| CNC(C(=O)OC)c1cc(F)ccc1F.Cl (stereo unspecified) | 1.092 |
| Cc1cnc(CN(C)C2CCN(CC(=O)Nc3nccs3)C2)o1 (stereo unspecified) | 66.08 |
| O=C(NCC1CC1)[C@@H]1CCO[C@@H]2CCN(CCc3ccccc3)C[C@H]21.O=C(O)C(F)(F)F | -21.47 |
| Cc1cc(C2CCCN2Cc2cccc(C(=O)Nc3nccs3)c2)no1 (stereo unspecified) | -4.082 |
| O=C(C[C@@H]1COC[C@H]2CN(C(=O)c3cccnc3)C[C@@H]12)N1CCOCC1.O=C(O)C(F)(F)F | -5.703 |
| CC(C)c1cc2c(s1)NC(c1ccccn1)NC2=O (stereo unspecified) | 100.6 |
| Cc1ccc(C(=O)O)cc1-c1cccc(C(C)N(C)C)c1 (stereo unspecified) | -8.231 |
| COCC(=O)N1CCC2(CC1)CC(COC)N(Cc1ccccn1)C2.O=C(O)C(F)(F)F (stereo unspecified) | 9.323 |
| O=C(O)C(F)(F)F.O=C(c1ccoc1)N1CC[C@@H](N2CCOCC2)[C@@H]1Cc1ccccc1 | -25.18 |
| c1cnc(-c2nc(CNCCn3cccn3)cs2)nc1 | -0.9429 |
| COCCNC(=O)Cn1c(-c2ccc(F)cc2)nc(C)c(CCO)c1=O | 29.85 |
| O=C(O)C(F)(F)F.O=C(O)C(F)(F)F.O=C1CC[C@H]2[C@H](CCN2Cc2ccccn2)N1CC1CCOCC1 | -34.7 |
| O=C(c1nc(Cc2c[nH]c3ccccc23)no1)N1CCCCC1 | 12.78 |
| COc1cccc(CN(C)Cc2ccccc2C#N)c1OC | -6.46 |
| Cc1ccc(CN2CCC3(CC2)CN(c2cnn(C)c2)C(=O)CO3)o1.O=C(O)C(F)(F)F | -7.35 |
| CSCCC(O)C(=O)N1CCN(Cc2cccc(Cl)c2)CC1 (stereo unspecified) | 31.13 |
| CS(=O)(=O)N1CCN(c2ccnc(N3CCCCC3)n2)CC1 | 54.19 |
| CCc1cc(N(C)Cc2[nH]nc3c2CCC3)nc(N2CCOCC2)n1 | -16.74 |
| CCc1cc(N2CCC(n3cc(C(=O)NCC(C)C)nn3)CC2)ncn1 | 7.459 |
| Cn1cc(N2CC3(COCCN(Cc4ccccn4)C3)OCC2=O)cn1.O=C(O)C(F)(F)F (stereo unspecified) | -20.33 |

| SMILES | Percent Effect [%] |
| --- | --- |
| COCCC(=O)N1CCC(c2cc(O)n(C)n2)C1 (stereo unspecified) | 9.695 |
| CC(c1cccc(-c2ncccc2F)c1)N(C)C (stereo unspecified) | 76.79 |
| COCC(=O)NCc1cc(=O)n2c(n1)CN(CC1CCOC1)CCC2.O=C(O)C(F)(F)F (stereo unspecified) | -14.54 |
| CCc1ccc(CN2C[C@H](OC)[C@H]3COC[C@H]32)o1.O=C(O)C(F)(F)F | 46.3 |
| CCCNC(=O)c1cn(C(C)(C)C)c2ncccc12 | 52.59 |
| Cc1cc(CN2CCCC2c2noc(C3CC3)n2)c2ccccc2n1 (stereo unspecified) | 31.64 |
| COc1cc(C(=O)NS(=O)(=O)c2cc(Cl)sc2Cl)ccc1OC(F)F | -14.59 |
| CCCN(CC)c1cc(C2CCNCC2)nc(C)n1 | -15.84 |
| CC(C)COC(C)C(=O)NCCNC(=O)C(C)C (stereo unspecified) | -3.282 |
| CC(C)(C)c1n[nH]c(C2CN(CCc3ccncc3)CCO2)n1 (stereo unspecified) | 12.04 |
| Cc1nn(C)cc1CN1CCCC1c1cccc(Nc2nccs2)n1 (stereo unspecified) | 99.7 |
| CCn1nc(CC(C)C)cc1C(=O)NCCCOC | 92.73 |
| OC(CN(Cc1ccccc1)Cc1cscn1)c1cccs1 (stereo unspecified) | 5.463 |
| CCS(=O)(=O)N1CC(=O)N(CCCc2ccccc2)CC(O)C1 (stereo unspecified) | -6.774 |
| Cc1ccc(-c2nc(CN3CCOC(Cn4cccn4)C3)no2)cc1 (stereo unspecified) | 60.58 |
| Fc1ccc(COCC2CCN(Cc3ccccn3)CC2)cc1.O=C(O)C(=O)O | -21.79 |
| CCC1(CC)Cc2ccccc2-c2nc(NCCO)[nH]c(=O)c21 | -12.78 |
| CSc1ncccc1C(=O)N1C[C@H]2CC[C@@H]1CN(C(=O)N(C)C)C2 | -1.597 |
| Cl.NC(=O)COc1ccc(CNCc2cc(F)ccc2F)cc1 | -36.29 |
| OCc1ccc(CN(CCCn2ccnc2)Cc2ccncc2)o1 | -4.525 |
| Cl.Fc1cccc(CN2CCC(c3cc4ncccc4cn3)CC2)c1F | 102.4 |
| COCC(=O)N1CCC(=O)N(C2CCCC2)Cc2cc(F)ccc21 | 44.15 |
